Among the data in PubChem BioAssay (Tox21) are Potency and outcome values, retold here.

Inconclusive results are not listed. Activity calls are given as the source filed them. Unless noted, calls follow the shape of the dose curve; as a rule, active = well fitted curve in the direction sought with a large enough effect in the repeat runs; inconclusive = weak or mixed curves; inactive = no such curve, though single readings can be large; an effect the other way counts as inactive or inconclusive.

Assay [1] in a line: qHTS assay to identify small molecule agonists of the peroxisome proliferator-activated receptor delta (PPARd) signaling pathway - cell viability counter screen (AID 743211). Also: nearly all actives have a fitted effect of over 55% in size. Also: potency is read from the fitted curve at half-maximal effect. Summed up: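 Viability of GeneBLAzer PPARd UAS-bla HEK293H cells was assessed after 17 h compound incubation at 37C, using CellTiter-Glo reagent added after the reporter read and luminescence recorded 30 min later.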
A general note: Quantitative high-throughput screening tests each substance at several concentrations.

Assay [2] is described as follows: qHTS assay to identify small molecule antagonists of the peroxisome proliferator-activated receptor delta (PPARd) signaling pathway - cell viability counter screen (AID 743213). Also: nearly all actives have a fitted effect of over 50% in size. Also: potency is read from the fitted curve at half-maximal effect. An outline of the steps: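 Agonist-stimulated (L165041, 300 nM final) HEK293H PPARd UAS-bla cells are exposed to compounds for 17 h at 37 C, and ATP-based luminescence (CellTiter-Glo) from the same wells reports cytotoxicity.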

For assay [3], the target named is Peroxisome proliferator-activated receptor delta (Homo sapiens) (UniProt Q03181). As to the kind of experiment: qHTS assay to identify small molecule antagonists of the peroxisome proliferator-activated receptor delta (PPARd) signaling pathway (AID 743215; active = well fitted inhibition curve with a large enough effect in the signal ratio in the repeat runs, not every such curve was filed as active; the % refers to the signal ratio; also: potency is read from the fitted curve at half-maximal effect). Summed up:
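HEK293H UAS-bla, PPARd; agonist L165041 300 nM final with cpd in DMSO; 37 C 17 h; FRET substrate, RT 2 h; fluorescence intensity.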

Assay [4] in a line: qHTS assay to identify small molecule agonists of the farnesoid-X-receptor (FXR) signaling pathway - cell viability counter screen (AID 743218). Also: nearly all actives have a fitted effect of over 45% in size. Also: potency is read from the fitted curve at half-maximal effect. An outline of the steps: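 Parallel cytotoxicity test: compound-treated (16 h, 37 C) HEK 293T FXR-bla reporter cells were lysed with CellTiter-Glo and luminescence recorded.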
In assay [5] the target is Bile acid receptor (Homo sapiens) (UniProt Q96RI1). Nature of the assay: qHTS assay to identify small molecule agonists of the farnesoid-X-receptor (FXR) signaling pathway (AID 743220; active = well fitted activation curve with a large enough effect in the signal ratio in the repeat runs, not every such curve was filed as active; the % refers to the signal ratio). Summed up: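 Beta-lactamase reporter under UAS control in GeneBLAzer FXR HEK 293T cells (5000/well) measured with LiveBLAzer FRET substrate after 2 h at room temperature. Compound exposure lasted 16 h at 37C.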
Sequence of Bile acid receptor (Homo sapiens) (Q96RI1 whole entry, looked up): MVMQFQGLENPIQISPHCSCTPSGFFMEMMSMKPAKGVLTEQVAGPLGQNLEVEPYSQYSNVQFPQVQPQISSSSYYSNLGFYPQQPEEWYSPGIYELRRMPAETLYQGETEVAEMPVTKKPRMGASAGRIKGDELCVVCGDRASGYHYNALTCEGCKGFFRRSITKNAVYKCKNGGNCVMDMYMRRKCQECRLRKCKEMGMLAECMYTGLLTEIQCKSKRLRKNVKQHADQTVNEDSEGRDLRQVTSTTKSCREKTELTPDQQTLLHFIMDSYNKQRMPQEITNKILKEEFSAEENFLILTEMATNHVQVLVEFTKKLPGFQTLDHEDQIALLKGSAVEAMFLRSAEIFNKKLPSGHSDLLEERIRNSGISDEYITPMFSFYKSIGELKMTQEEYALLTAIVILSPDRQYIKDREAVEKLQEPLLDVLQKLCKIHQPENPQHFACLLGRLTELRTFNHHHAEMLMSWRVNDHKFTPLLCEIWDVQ

Assay [6] can be described thus: qHTS assay to identify small molecule agonists of the vitamin D receptor (VDR) signaling pathway - cell viability counter screen (AID 743224). Also: nearly all actives have a fitted effect of over 50% in size. Also: potency is read from the fitted curve at half-maximal effect. An outline of the steps:
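Plated VDR-bla cells (4 h, 37C) received compound, incubated 16 h, then LiveBLAzer substrate 2 h RT; CellTiter-Glo added afterwards, luminescence read at 30 min.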

Assay [7] can be described thus: qHTS assay to identify small molecule antagonists of the vitamin D receptor (VDR) signaling pathway - cell viability counter screen (AID 743225). Also: nearly all actives have a fitted effect of over 50% in size. Also: potency is read from the fitted curve at half-maximal effect. Summed up: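 Cells (VDR-UAS-bla HEK 293T) are plated, rested 4 h at 37C, dosed with compound and 3 nM final 1-alpha,25-dihydroxy vitamin D3, and incubated 16 h. Viability is taken from CellTiter-Glo luminescence in the reporter wells.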

The nature of assay [8]: qHTS assay to identify small molecule agonists of the NFkB signaling pathway - cell viability counter screen (AID 1159515; calls by dose curve; also: nearly all actives have a fitted effect of over 55% in size; also: potency is read from the fitted curve at half-maximal effect). An outline of the steps: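 Using the same wells as the NFkB reporter read, ME-180 NFkB-bla cells given compounds for 5 hr were assessed for viability via CellTiter-Glo, with luminescence taken after a 30 min room-temperature incubation.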
Assay [9] is described as follows: qHTS assay to identify small molecule agonists of the endoplasmic reticulum stress response signaling pathway - cell viability counter screen (AID 1159517; calls by dose curve; also: nearly all actives have a fitted effect of over 50% in size; also: potency is read from the fitted curve at half-maximal effect). An outline of the steps:
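Luminescence readout: CellTiter-Glo, 30 min RT, same wells as the ESRE-bla reporter read. HeLa ESRE-bla, 1,500 cells/well, o/n 37 C; cpd 5 hr 37 C/5% CO2.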

Assay [10] can be described thus: qHTS assay to identify small molecule antagonists of the retinoid-related orphan receptor gamma (ROR-gamma) signaling pathway - cell viability counter screen (AID 1159520). Also: nearly all actives have a fitted effect of over 50% in size. Also: potency is read from the fitted curve at half-maximal effect. An outline of the steps: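 Tet-on ROR gamma CHO cells (1,000/well) were plated 4 hr, given compounds in DMSO for 2 hr at 37 C, then induced with 1 uM final doxycycline for 16 hr. Viability was read as ATP by CellTiter-Glo luminescence after 30 min.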

Assay [11] concerns the target Nuclear receptor ROR-gamma (Homo sapiens) (UniProt P51449). As to the kind of experiment: qHTS assay to identify small molecule antagonists of the retinoid-related orphan receptor gamma (ROR-gamma) signaling pathway (AID 1159521). Summed up: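 RORγ antagonism is scored from reduced reporter luminescence in Tet-on CHO cells. Induction used 1 uM final doxycycline hyclate for 16 h at 37 C, following a 2 h compound exposure.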

Assay [12] has as its target Peroxisome proliferator-activated receptor delta (Homo sapiens) (UniProt Q03181). Nature of the assay: qHTS assay to identify small molecule agonists of the peroxisome proliferator-activated receptor delta (PPARd) signaling pathway (AID 743212; calls by dose curve). An outline of the steps: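 GeneBLAzer PPARd UAS-bla HEK293H cells (beta-lactamase reporter under UAS control), plated and rested 5 h at 37 C, then exposed to compounds in DMSO at 37 C; LiveBLAzer B/G FRET substrate added, 2 h room temperature, fluorescence read.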

Assay [13] in a line: qHTS assay to identify small molecule agonists of the AP-1 signaling pathway - cell viability counter screen (AID 1159525; calls by dose curve; also: nearly all actives have a fitted effect of over 55% in size; also: potency is read from the fitted curve at half-maximal effect). Summed up:
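ME-180 AP-1-bla, 2500 cells/well, Opti-MEM + 0.5% dialyzed FBS; overnight 37 °C; cpd 15-pt titration, 5 h 37 °C; CellTiter-Glo 30 min RT; luminescence read; normalised to TOAB and DMSO controls.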

A short description of assay [14]: qHTS assay to identify small molecule agonists of the AP-1 signaling pathway (AID 1159526; calls by dose curve).
The target of assay [15] is Vitamin D3 receptor (Homo sapiens) (UniProt P11473). Nature of the assay: qHTS assay to identify small molecule antagonists of the vitamin D receptor (VDR) signaling pathway (AID 743223; active = well fitted inhibition curve with a large enough effect in the signal ratio in the repeat runs, not every such curve was filed as active; the % refers to the signal ratio). Summed up: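 Fluorescence from LiveBLAzer B/G FRET substrate, read after 2 h at room temperature, reflects beta-lactamase reporter activity in VDR-bla cells treated 16 h at 37C with compounds and agonist 1alpha,25-dihydroxyvitamin D3 (3 nM final).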
Sequence of Vitamin D3 receptor (Homo sapiens) (P11473 whole entry, looked up): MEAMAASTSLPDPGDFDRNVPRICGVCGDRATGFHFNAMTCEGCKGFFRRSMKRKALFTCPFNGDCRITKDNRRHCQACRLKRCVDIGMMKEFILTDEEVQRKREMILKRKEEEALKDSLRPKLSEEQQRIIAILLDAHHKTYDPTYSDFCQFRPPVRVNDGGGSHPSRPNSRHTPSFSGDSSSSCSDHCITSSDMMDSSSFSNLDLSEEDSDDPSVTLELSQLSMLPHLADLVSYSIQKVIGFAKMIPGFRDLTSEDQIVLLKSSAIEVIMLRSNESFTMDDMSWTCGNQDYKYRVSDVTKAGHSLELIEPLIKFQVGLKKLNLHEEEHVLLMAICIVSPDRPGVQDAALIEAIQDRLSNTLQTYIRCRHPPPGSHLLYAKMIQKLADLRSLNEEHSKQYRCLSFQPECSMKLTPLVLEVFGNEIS

Assay [16] in a line: qHTS assay to identify small molecule antagonists of the farnesoid-X-receptor (FXR) signaling pathway - cell viability counter screen (AID 743221; active = well fitted cell-killing curve with a large enough effect in the repeat runs, not every such curve was filed as active; also: nearly all actives have a fitted effect of over 50% in size; also: potency is read from the fitted curve at half-maximal effect). Summed up:
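Quantitative HTS of the Tox21 10K library run in parallel with the beta-lactamase reporter read. HEK 293T cells carrying a UAS-driven bla reporter got compound and 50 uM CDCA (final) for 16 h; ATP-based luminescence followed.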

In assay [17] the target is Vitamin D3 receptor (Homo sapiens) (UniProt P11473). As to the kind of experiment: qHTS assay to identify small molecule agonists of the vitamin D receptor (VDR) signaling pathway (AID 743222; calls by dose curve). An outline of the steps:
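In VDR-bla cells, compound-induced beta-lactamase expression is quantified by FRET substrate fluorescence. Treatment lasts 16 h at 37C; substrate develops 2 h at room temperature.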

Sequence of Peroxisome proliferator-activated receptor delta (Homo sapiens) (Q03181 whole entry, looked up): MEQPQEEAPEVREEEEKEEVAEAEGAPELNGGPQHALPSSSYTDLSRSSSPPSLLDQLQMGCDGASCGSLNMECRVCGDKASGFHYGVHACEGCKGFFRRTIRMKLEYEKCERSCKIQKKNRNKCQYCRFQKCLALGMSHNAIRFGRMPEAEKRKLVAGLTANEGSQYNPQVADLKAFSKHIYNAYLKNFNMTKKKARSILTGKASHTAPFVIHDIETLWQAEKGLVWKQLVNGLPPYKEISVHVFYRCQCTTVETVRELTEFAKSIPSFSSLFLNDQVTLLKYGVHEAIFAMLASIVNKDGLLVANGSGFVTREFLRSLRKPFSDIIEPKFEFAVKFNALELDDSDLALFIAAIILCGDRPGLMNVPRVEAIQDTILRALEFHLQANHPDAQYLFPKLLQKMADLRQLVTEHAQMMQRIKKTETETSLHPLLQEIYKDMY

In the case of `O=C(CCl)Nc1ccccc1`, the Potency in [1] is 49 µM (active); in assay [3], 17.4 µM (active); in assay [6] it was 24.5 µM (active); in assay [7], 49 µM (active); in assay [10], 27.3 µM (active); in assay [11], 21.7 µM (active). The Potency result in [2], in assay [4], in assay [8] and in assay [9] was “inactive” each time. For the same molecule, the result in assay [5] was inactive.
`CC1(C)[C@H](C(=O)O[C@H](C#N)c2cccc(Oc3ccccc3)c2)[C@@H]1/C=C(\Cl)C(F)(F)F`: the Potency result in [12], in assay [4], in assay [8], in assay [9], in assay [10] and in [13] was “inactive” throughout. Further, the Potency result in assay [14] was “inactive”. For the same molecule, in assay [5], the molecule was classed as inactive.
Regarding `S=C=Nc1cccc2ccccc12`, the Potency is 24.3 µM (active) in [1]; 54.4 µM (active) in assay [6]; 21.7 µM (active) in [8]; 19.3 µM (active) in assay [9]; 24.3 µM (active) in assay [13]. In addition, in assay [5], the call was inactive. The Potency entry in assay [15], in assay [7] and in [10] was “inactive” in each case.
For the molecule `CCCCCCCCCCCCCC[P+](CCCCCC)(CCCCCC)CCCCCC` (tested in a mixture with another compound), the Potency in assay [1] is 2.46 µM (active); in assay [2], 11 µM (active); in [4] it was 7.76 µM (active); in assay [16] it was 6.92 µM (active); in [6], 3.09 µM (active); in assay [7] it was 2.75 µM (active). The Potency is 17.4 µM (active) in [8], 17.4 µM (active) in [9], 15.4 µM (active) in [10] and 21.9 µM (active) in assay [13].
Regarding `CN(C)C1CSSSC1`, the Potency result in assay [1], in assay [12], in assay [2], in [16], in assay [17] and in assay [6] was “inactive” each time. The Potency entry in assay [7], in assay [8], in [9], in assay [10], in assay [13] and in [14] was “inactive” throughout.
`CC(=O)[O-].CC(=O)[O-].[Hg+2]`: the Potency in assay [1] was 1.74 µM (active); in assay [2], 3.47 µM (active); in assay [4], 1.1 µM (active); in assay [16], 3.09 µM (active); in [6] it was 1.74 µM (active); in assay [7], 3.09 µM (active). Besides, the Potency is 0.871 µM (active) in [8], 0.776 µM (active) in [9], 1.22 µM (active) in assay [10] and 3.89 µM (active) in [13].
For `CC(C)[C@H](C(=O)O[C@H](C#N)c1cccc(Oc2ccccc2)c1)c1ccc(Cl)cc1`, the Potency result in [1], in assay [12], in assay [2], in assay [16], in assay [7] and in [8] was “inactive” in each case. Also, the Potency entry in assay [9], in [10] and in assay [13] was “inactive” in each case.
For `CCOC(=O)CC(=O)CCl`, the Potency result in assay [1], in assay [2], in [4], in assay [16], in assay [17] and in [6] was “inactive” each time. Moreover, the Potency result in assay [7], in assay [8], in [9], in assay [13] and in assay [14] was “inactive” each time. Moreover, in assay [11], the Potency was 48.6 µM (active).
Consider `C=CCC1=C(C)C(OC(=O)C2C(C=C(C)C)C2(C)C)CC1=O` (stereo not drawn), for which the Potency in assay [4] was 51.9 µM (active); in assay [16], 46.3 µM (active); in assay [6], 18.4 µM (active); in [8], 58.3 µM (active); in assay [9], 36.8 µM (active); in [10], 61.1 µM (active). For the same molecule, the Potency in assay [11] is 32.5 µM (active).
